{
  "source": "PubChem BioAssay AID2314",
  "about": "(National Center for Advancing Translational Sciences (NCATS), 2010)",
  "note": "About 37,000 (12%) of roughly 300,000 compounds were called active. The list comes from a sample in which actives are over-represented; it also holds similar structures and randomly drawn compounds. Unmarked numbers belong to inactive results. Cut-off read from the data, not from the text of the source: active = max response mostly above about 13% (no sharp cut-off); inactive = mostly below about 14%.",
  "data": [
    {"assay": "Cycloheximide Counterscreen for Small Molecule Inhibitors of Shiga Toxin; note: read at 38.3 µM for the half of the compounds with a filed dose; 0% is about no effect", "details": "cell reporter, cycloheximide protein synthesis inhibition counterscreen; active compounds read high", "values": [
      {"smiles": "O=C(COC(=O)c1cccs1)Nc1ccccc1Cl", "max response": "-1.99%"},
      {"smiles": "CNC(=O)N1c2ccccc2C=Cc2ccccc21", "max response": "-2.75%"},
      {"smiles": "O=C(CNC(=O)c1cccnc1)N/N=C/c1cc(Br)c(O)c(Br)c1", "max response": "-1.81%"},
      {"smiles": "Cc1cccc(C(=O)NNC(=O)CSc2nnc(C(C)C)n2C)c1", "max response": "-5.35%"},
      {"smiles": "Cc1ccc(NC(=O)CN2CCC(C(N)=O)CC2)cc1[N+](=O)[O-]", "max response": "15.7% (active)"},
      {"smiles": "O=C(COC(=O)C1CC2C=CC1C2)Nc1ccccc1", "note": "(stereo not given)", "max response": "27.3% (active)"},
      {"smiles": "O=C(c1ccc(Cl)c(Cl)c1)N1CCCC1", "max response": "-2.63%"},
      {"smiles": "COc1ccc(NC(=O)CS(=O)(=O)c2ccccc2)cc1", "max response": "26.3% (active)"},
      {"smiles": "CCCCCC1CC(COc2ccccc2)OC1=O", "note": "(stereo not given)", "max response": "-2.67%"},
      {"smiles": "NC(=O)c1sc2nc3c(c(-c4ccccc4)c2c1N)CCC3", "max response": "-2.08%"},
      {"smiles": "Cc1ccc(C2=N/C(=C\\c3ccc(OS(=O)(=O)c4ccc(C)cc4)cc3)C(=O)O2)cc1", "max response": "0.746%"},
      {"smiles": "CCOC(=O)CSC1=N/C(=C/c2ccc(-n3cncn3)cc2)C(=O)N1C(C)=O", "max response": "-4.18%"},
      {"smiles": "Cn1c(SCC(=O)N2CCCc3ccccc32)nc2ccccc2c1=O", "max response": "-3.04%"},
      {"smiles": "CC(=O)c1cnc(-c2ccccc2)s1", "max response": "35.2% (active)"},
      {"smiles": "COCc1cc(=O)n2[nH]c(C)c(-c3ccccc3)c2n1", "max response": "1.24%"},
      {"smiles": "COc1ccc(-n2c(C)cc(C(=O)COC(=O)c3cc(OC)c(OC)cc3NC(=O)c3cccs3)c2C)cc1", "max response": "-3.59%"},
      {"smiles": "COc1ccc(C(=O)Cc2cnn(-c3ccccc3)c2)c(O)c1", "max response": "39.4% (active)"},
      {"smiles": "Cc1c(Cl)cnc(NC(=O)COC(=O)c2ccc(S(=O)(=O)NCc3ccco3)cc2)c1Cl", "max response": "-0.376%"},
      {"smiles": "CCN(CC)S(=O)(=O)c1ccc(C(=O)N2CCN(C3=NS(=O)(=O)c4ccccc43)CC2)cc1", "max response": "7.96%"},
      {"smiles": "COc1ccc(S(=O)(=O)N2CCN(c3ncnc4c(-c5ccccc5)nsc34)CC2)cc1", "max response": "-2.92%"},
      {"smiles": "Cc1cc(NC(=O)CSc2nc3cc(Cl)ccc3c(=O)n2Cc2ccco2)no1", "max response": "1.42%"},
      {"smiles": "CC(C)NC(=O)COCc1cc(-c2ccc3c(c2)OCO3)on1", "max response": "34.6% (active)"},
      {"smiles": "O=C(O)CCCCCCCCc1cn(CN2C(=O)c3ccccc3C2=O)nn1", "max response": "1.15%"},
      {"smiles": "Cc1ccc(C)c(NC(=S)NNC(=O)c2csc(C)c2)c1", "max response": "10.1%"},
      {"smiles": "Cn1sc(NC(=O)c2ccccc2)nc1=O", "max response": "9.66%"},
      {"smiles": "COc1ccc(CCn2c(-c3ccco3)nc3nc4ccccc4nc32)cc1OC", "max response": "7.86%"},
      {"smiles": "CCOc1cccc(C(=O)Nc2cnn(Cc3ccccc3)c2)c1", "max response": "8.38%"},
      {"smiles": "COC(=O)CN1C(=O)[C@H]2[C@@H](C3CC3)N3C(=O)CN(Cc4ccc(-c5ccccc5)cc4)C(=O)[C@@]3(Cc3ccccc3)[C@H]2C1=O", "max response": "-3.99%"},
      {"smiles": "CSc1ncccc1C(=O)Nc1nc2ccc(F)cc2s1", "max response": "53.4% (active)"},
      {"smiles": "CC(C)OCCCNc1ncnc2c1[nH]c1ccc(F)cc12", "max response": "39% (active)"},
      {"smiles": "CC1CCN(C(=S)NC(=O)c2ccccc2Br)CC1", "max response": "3.84%"},
      {"smiles": "O=C(CSC(=S)N1CCOCC1)c1cc(Br)cc(Br)c1O", "max response": "-5.21%"},
      {"smiles": "COc1cc(C(=S)N2CCOCC2)cc(OC)c1OC(=O)c1ccc([N+](=O)[O-])cc1[N+](=O)[O-]", "max response": "3.8%"},
      {"smiles": "CCN(CC)CCN1C(=O)C(=O)/C(=C(/O)c2ccc(OC)c(OC)c2)C1c1ccccn1", "note": "(stereo not given)", "max response": "17.9% (active)"},
      {"smiles": "Cc1c(C(=O)NCc2ccccc2)cnn1-c1ccccc1", "max response": "22.7%"},
      {"smiles": "COc1ccc(Cl)cc1NC(=O)Cn1nc(-c2ccc(C)cc2)n(C)c1=S", "max response": "0.595%"},
      {"smiles": "O=C(Nc1cccc(Cl)c1)C1CCCN(c2cnccn2)C1", "note": "(stereo not given)", "max response": "5.49%"},
      {"smiles": "CC1(C)CC2CC(C)(CN2c2ncnc3ccc(Br)cc23)C1", "note": "(stereo not given)", "max response": "-0.269%"},
      {"smiles": "Cc1ccc(NC(=O)NC(=O)c2ccccc2)cc1F", "max response": "25.9% (active)"},
      {"smiles": "Cc1c(CCO)c(=O)[nH]n1C(=O)c1c(F)cccc1F", "max response": "17%"},
      {"smiles": "COc1ccc(-c2nc3c(c(SCC(=O)Nc4ccc(C(=O)O)cc4)n2)Cc2ccccc2O3)cc1", "max response": "12.1%"},
      {"smiles": "COc1ccc(-c2nc3cnccn3c2NC(C)(C)CC(C)(C)C)cc1O", "max response": "-1.64%"},
      {"smiles": "C[C@H](NC(=O)C1CC(=O)N(c2ccc3c(c2)OCCO3)C1)C(=O)N1CCC(C(=O)O)CC1", "note": "(stereo not given in full)", "max response": "7.17%"},
      {"smiles": "Cc1cc(C)c2nc(N(CCN(C)C)C(=O)/C=C/c3cccs3)sc2c1", "max response": "-3.7%"},
      {"smiles": "Cc1nn(C)cc1/C=N/NC(=O)c1sc2ccccc2c1Cl", "max response": "4.94%"},
      {"smiles": "CCc1nonc1NC(=O)c1oc2ccc(Cl)cc2c1C", "max response": "-1.57%"},
      {"smiles": "COc1ccc(C(=O)OCC(=O)NCC2CCCCC2)cc1S(=O)(=O)N1CCCc2ccccc21", "max response": "-2.88%"},
      {"smiles": "Cc1c(NC(=O)CCCOc2ccccc2)cccc1[N+](=O)[O-]", "max response": "6.53%"},
      {"smiles": "O=c1cc(Cl)c2ccccc2n1-c1ccccc1", "max response": "-3.75%"},
      {"smiles": "C[C@H](C(=O)CC(=O)OC(C)(C)C)[C@H](O)c1ccc(C(F)(F)F)cc1", "max response": "1.49%"},
      {"smiles": "NC(=O)C1(C(N)=O)OC1c1ccc(Cl)cc1Cl", "note": "(stereo not given)", "max response": "-2.97%"},
      {"smiles": "O=C(Nc1ccc(CN2CCOCC2)cc1)c1cc(Cl)ccc1Cl", "max response": "-1.65%"},
      {"smiles": "CC1C(=O)Nc2ccccc2N1C(=O)c1ccc(F)cc1F", "note": "(stereo not given)", "max response": "1.08%"},
      {"smiles": "O=C(CSc1nc2ccccc2o1)N1c2ccccc2Sc2ccc(Cl)cc21", "max response": "-1.63%"},
      {"smiles": "CN(Cc1nc2ccc(F)cc2[nH]1)Cc1nc(CC2CC2)no1", "max response": "-0.7%"},
      {"smiles": "Cc1cc(Cl)ccc1OCc1nc(-c2ccncc2)no1", "max response": "35.5% (active)"},
      {"smiles": "Cc1ccc(S(=O)(=O)N2CCC(Oc3ccc(-n4cnnn4)cc3)CC2)cc1", "max response": "-4.88%"},
      {"smiles": "O=C(Nc1ccc2nc3n(c(=O)c2c1)CCCCC3)c1ccccc1Cl", "max response": "23% (active)"},
      {"smiles": "COc1cccc(NC(=O)N2CCC(NC(=O)C(Cc3cccc(C)c3)NC(C)=O)CC2)c1", "note": "(stereo not given)", "max response": "-0.694%"},
      {"smiles": "O=C(O)c1ccc(-n2nc(-c3ccccc3)c3ccccc3c2=O)cc1", "max response": "15%"}
    ]}
  ]
}
